# From PubChem BioAssay AID1508600 (Functional Genomics Laboratory (NCATS/FGL), 2020)
# The whole screen tested about 53,000 sequences, of which about 3,700 (7%) were called active. The full list was thinned out, with actives kept by preference. Unmarked numbers belong to inactive results.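 The calls were made as follows: active = gene knockdowns whose robust z-score for IL-1 alpha signal is at least 2 or at most -2, so actives lie on both sides; inactive = the rest.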
# Test: Components of the Cytosolic LPS Sensing Pathway: Gene Identification via Genome-wide siRNA Screen;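 also: robust z of the log signal after scaling to non-targeting control siRNA wells of the plate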
# Conditions: RAW264.7 macrophages, IL-1a HTRF, actives lie on both sides, screened at 100 nM (by protocol), cells primed 5 h with Pam3CSK4 first
# Outline: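 Cells (RAW264.7, 1×10^4 per well) were transfected with siRNA at 100 nM and cultured 48h at 37 degrees C. Pam3CSK4 was added for 5 hours; LipidA transfection followed for 24 hour. IL-1a was then measured by HTRF.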
row,Sequence,z-score
1,GGGAAAAUGGAAAAUACAUTT against Emc3,2.59 (active)
2,GGAACACGAAUCAUUUAUGTT against Eif4ebp2,0.351
3,CCUAUGGUAGAAAAAUACUTT against Fundc1,-0.252
4,GGUUUUAAGCUUGCUUAUGTT against Ucma,0.4
5,GGUUGUAUGUUGUGUGUUUTT against Cyrib,2.36 (active)
6,GGUAUUUGAAUUUCGUCCCTT against Zc3h15,0.122
7,GCACGUGGAUCCUAACAAGTT against Exd1,-1.84
8,GGAAUGGUUUGGUGAGUUUTT against Pramel1,0.859
9,GCAAACUCCAGCUCAACGATT against Galnt4,-1.19
10,GGAUGUGGCUGCUUUGAAGTT against Mettl27,-1.38
11,GGGCAGGUGGAUGUGGAAATT against Ryr2,0.546
12,GGCAGAUCUGAUCAACGGATT against Mtln,-2.14 (active)
13,GGAAAAUGGCAGAAAUGAATT against Vps26a,-1.97
14,GCACUAGAAGUGUCUUUUCTT against Cdhr1,2.17 (active)
15,GCUCGAGAUCGAAACAUACTT against Tmed5,-1.13
16,GGAGAUUGGAUCCCGAAACTT against Pxn,-0.431
17,GGACAGAGGACAAGCAGAATT against Ghrl,-0.532
18,CCCUUGAGUCAUUCUCUAATT against Gsto1,0.0391
19,CCUGGCAGACGUGGAACAATT against Ppp1r13l,-0.102
20,GGUCAUUAGUUAUUCCUACTT against Olfr600,-1.33
21,GGGCAAUUUGGAGCUUACCTT against Erbb2,-0.952
22,GGUGGUGAUAAGCUUCCUCTT against Olfr1417,-1.87

row,Sequence,z-score
1,GCUGUCCAAGUACGAGACATT against Atoh7,0.0721
2,CCCUUAGGGAGUGCUGUGATT against Gc,-1.85
3,GGCCUCAACUAAGAACCCUTT against Pcdh1,-0.298
4,GGAAUACAAAUUCAAGAUCTT against Vamp5,-0.82
5,CCGAAGUGCCAUGCCAUUUTT against Pdlim1,0.399
6,GCACUAAUACUAACCAUGGTT against Rhox12,0.788
7,GGUUCCUCAUUUGUAGAUGTT against D830050J10Rik,-1.19
8,GCCACAGAAAGUGAUUGAGTT against Rbp7,-0.418
9,CGAGAAGAACUGUGUAAAGTT against Vldlr,-0.184
10,GGAUCAUAUAUGAAGCACATT against Mybl1,-2.16 (active)
11,GGAAGUUACAGAUGUGGCUTT against Nog,-0.879
12,GGAAAGCAGGACAAAAGGCTT against Mettl18,0.346
13,GGUGAGAGGAAGGAAGAGATT against Pcsk7,2.54 (active)
14,CCCAAAUACUCCAAUUAUATT against Fzd3,0.289
15,GGAUUUCAUUAUCCUGUUUTT against Zfp608,-1.19
16,GCCAGUCCUUCAAGUGUAUTT against Jak2,4.16 (active)
17,GGAUUCCAAAUGCUUACAATT against Lysmd3,0.757
18,GGUCCAGAAGCAGAUGCUUTT against Zdhhc15,-0.174
19,CCAGUUUGAUGGUAGACAATT against Tifa,-1.38
20,CAAAAAUAUCUACAGAGUCTT against Olfr494,0.207
21,CCAUCUGCAUCAAGAGAAATT against Kirrel2,0.709
22,GGAAUCAAAGAUGGAGAGGTT against Galnt3,-0.409

row,Sequence,z-score
1,GGUCAAAAGUUCUGGACAGTT against Spin4,5.6 (active)
2,CGGACUCAGUCAUCAUUGCTT against Atf7,-1.46
3,GCCCGGUAAAGGUAUCCAUTT against Trp53bp1,0.384
4,GGAAAUCACCAACUUGGCCTT against Pou3f3,-0.0208
5,GCUAGAUUUGAUGGUUCAGTT against Cacng5,-1.62
6,GGACGUGCUCAAGUUCAUCTT against Ift172,0.519
7,GCAUGAGUUAGACCAUAAUTT against Phf12,-2.59 (active)
8,GGAAGUGAGAAGAUGGAUATT against Fam163b,0.93
9,CCCAGUAAUAUGAAAAGAGTT against Gucy2f,-0.408
10,GGGAGAAUCGAACUAUAAATT against Raver1,-0.477
11,GGUAAUCUCCAAAAAACCATT against Lilra6,-0.863
12,GGAAUUAUGAUGUAGACAGTT against Garre1,0.662
13,CCUACGAGUUUUGCAUUUATT against Slc25a51,-2.46 (active)
14,CGAGAUGAAUUUCUAGUAGTT against Tubgcp3,1.47
15,GCUUGUUGCCUAGGACCUATT against Eif1ad,-1.14
16,GGAGGAGAGAACAAAAUGUTT against Itgb1bp2,0.839
17,GGGUAGGUAUCAAAAUAAUTT against 6030452D12Rik,0.172
18,GGUAUCAACAUCACGAUUCTT against Mrgpra1,0.487
19,GGAACACAAUGGGACGAGUTT against Ccl11,-1.12
20,GGAUUUGAGGUUUUAGGAATT against Qtrt2,-0.0174
21,CGGUAGAAGGCUUAGGCAATT against Aox1,-0.922
22,GGACAUUGUUGUCCAAACUTT against Sptb,-2.24 (active)

row,Sequence,z-score
1,GCUGGUGAUGACGUGUAUCTT against Slc32a1,0.357
2,GGAUCAAAAACACAUACUUTT against Adgre4,2.37 (active)
3,GGCCAAAGCUGAUAUGACATT against Ankef1,2.23 (active)
4,GGCAGAAAGAAAUUGAGAATT against Trim42,-0.655
5,GGGAGUUGGUGGAAUGCUUTT against Ech1,-0.221
6,GGCUGGUUUACAACAGAACTT against Pla2g15,-0.647
7,CCUACUCAAAUGAAGUUGUTT against Cdk17,-0.384
8,CCUGUCGUUUAACCCUGUCTT against Fis1,-0.96
9,GGAGAUGAACCAUUAUGUCTT against Mycbp,-2.03 (active)
10,GAUAACAAGCAUCUCAUGUTT against Krtap6-5,-0.411
11,GGUGGUAGAACUGUUAAAATT against Klc2,0.311
12,GGAGCAGCUGAGAGAAAAATT against Ccdc144b,-0.413
13,GGAACCCAUCUCUCAAGCATT against Atp5g1,0.563
14,GCCAACAAGCAUUCCAUUGTT against Mrap,-0.991
15,GGCUCACCUGAUACACUUUTT against Ramp2,0.707
16,GGCCCACAGGAACAUCCUATT against Zbtb8b,-0.134
17,GGUUUGCUACACUUCAGAATT against Xpr1,0.101
18,GGAGUUGCCAUGCUCAACATT against Olfr808,0.193
19,GGUAUGAUGAAAAUACACATT against Mmp1a,2.56 (active)
20,GGCCAGAGCAUUUUCUUCATT against Pif1,0.72
21,CGGUGCGAUCUCUCAAAGUTT against Cryba4,2.97 (active)
22,CACUGCUGUAAUCCCUAUGTT against Olfr1002,0.4

row,Sequence,z-score
1,GGACACUUAAAGAUCCUGCTT against Armc7,-0.545
2,CCUAAUCUCUUGUAGGUAUTT against AU018091,1.03
3,GGGUUUCAGAACUGAGUUATT against Saa1,-0.28
4,GGUAACAACUUUUAAGCCUTT against Prps2,-0.318
5,CCAGGCAGCUAAACUGUGUTT against Tex11,-0.11
6,GCCUCACUCAGCAAAAGGATT against Ttc9c,-2.09 (active)
7,CCCACAUUGCUUACCUUUCTT against Zfp523,-0.762
8,GGAGGCAGCCAAAGAAAACTT against Bmp8a,0.462
9,GGUGGAGGCAGGAAAAUCUTT against Mrpl57,-0.808
10,GGAGUAUUAUGAAGUGUUGTT against Aip,0.108
11,GCCUGUGAUCUUUUGUAUCTT against Olfr835,-0.726
12,GGUCAUGUCCAUCCCAAAGTT against Ficd,1.15
13,GGCUAUGAGGACUCCUAUGTT against Plekha7,-2.53 (active)
14,CCUGGGAGCCUAUUAUUCUTT against Ndufb10,-0.032
15,GGAAAAGCAAGAGGAAAGATT against Ifnb1,2.39 (active)
16,GGUAUUAUGACUGUAAAGGTT against Endou,0.0412
17,GGUGAAAACAAUGACUUUGTT against Zbtb44,0.256
18,GCGGAUGAUCAAGAAUCGATT against Atf6b,-0.421
19,GCUAUUGGUGCUUCAGUCCTT against Rtel1,-0.458
